The supplement of paper PMC3334620
In all, about 33,000 sequences were measured (“E-score (-0.5 to 0.5)”: median about -0.016, highest 2% from about 0.31 on). For the sample, the highest values were picked, then their nearest neighbours and some sequences at random.

target: Cst6 (UniProt P40535); assay: PBM E-score (8-mer binding enrichment) (E-score (-0.5 to 0.5)); higher = stronger / more preferred TF binding; settings: protein concentration: 200 nM; construct: GST-DNA-binding domain
Protocol: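 Universal 'all 10-mer' protein binding microarrays (Agilent AMADID 015681) probed with GST-tagged S. cerevisiae TFs (full-length or DBD) made by in vitro transcription/translation (PURExpress), about 100-200 nM. Bound TF was detected with fluorescent anti-GST. Each ungapped 8-mer (which stands for itself and its reverse complement) is scored by the PBM enrichment score (E-score), a modified Wilcoxon-Mann-Whitney statistic from -0.5 to +0.5, computed with the Universal PBM Analysis Suite. Scale: above 0.35 generally sequence-specific binding.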

Sequence of UniProt P40535 (P40535 whole entry, the tested form may be a part): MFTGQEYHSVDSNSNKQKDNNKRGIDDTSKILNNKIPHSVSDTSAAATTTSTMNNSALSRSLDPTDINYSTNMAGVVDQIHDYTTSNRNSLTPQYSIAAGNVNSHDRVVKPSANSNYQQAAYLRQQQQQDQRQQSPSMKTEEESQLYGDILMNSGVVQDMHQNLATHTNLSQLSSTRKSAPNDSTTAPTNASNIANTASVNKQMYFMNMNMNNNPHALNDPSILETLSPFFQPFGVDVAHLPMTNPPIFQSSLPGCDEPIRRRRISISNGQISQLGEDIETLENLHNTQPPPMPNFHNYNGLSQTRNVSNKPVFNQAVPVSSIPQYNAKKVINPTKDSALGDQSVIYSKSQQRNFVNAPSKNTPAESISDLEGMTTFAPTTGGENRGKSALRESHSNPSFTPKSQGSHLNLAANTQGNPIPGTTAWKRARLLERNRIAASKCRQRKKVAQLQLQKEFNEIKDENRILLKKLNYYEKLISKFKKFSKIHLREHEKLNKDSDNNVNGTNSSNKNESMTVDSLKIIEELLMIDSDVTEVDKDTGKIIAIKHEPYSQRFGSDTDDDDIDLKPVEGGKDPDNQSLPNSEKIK

| Sequence | PBM E-score |
| --- | --- |
| AGGATGAC | 0.208 |
| AAATTCGC | 0.211 |
| CGTACGTA | 0.306 |
| GTGCGGAA | -0.0138 |
| GCGTAAAA | 0.0958 |
| ATGATGAC | 0.378 |
| CACGTACC | -0.0025 |
| TATGATCA | 0.207 |
| CATCGTCG | -0.112 |
| TGATCGCA | 0.0445 |
| CCGATAAA | 0.0173 |
| CCACGTCC | -0.214 |
| ATTTTCTG | 0.115 |
| CCCGCCGC | 0.126 |
| CACGTAAG | 0.292 |
| CAATGGCC | -0.314 |
| CGTGAGAG | -0.269 |
| CATATGAC | 0.366 |
| ACCTTTGC | -0.095 |
| CCGTCAGA | -0.0924 |
| AGCCGCAA | -0.127 |
| AGGGTGAC | 0.345 |
| GGATGCAA | -0.129 |
| GTACGTGA | 0.108 |
| CATGACCG | 0.0772 |

| Sequence | PBM E-score |
| --- | --- |
| ATGACGAC | 0.431 |
| AACGTCCT | -0.0138 |
| CGACGTAC | 0.139 |
| CCACCGAC | -0.163 |
| GCAGGCAA | -0.0304 |
| TATATTAA | 0.336 |
| TAGCGTCA | 0.399 |
| CTCCTCAG | -0.231 |
| GCCGTCAA | 0.0714 |
| GAGGATTA | -0.125 |
| AATTACGC | 0.331 |
| ATCCAATA | 0.222 |
| ATGATTAA | 0.329 |
| TACCGACA | 0.075 |
| AGAAATTG | 0.27 |
| ATATGATG | 0.333 |
| ACGTAAAC | 0.31 |
| AGCCAGTC | -0.244 |
| AACGTCAG | 0.371 |
| CCATCATC | 0.146 |
| GTATGTCA | 0.422 |
| CAATATAC | -0.0952 |
| AGGACGCA | -0.209 |
| GTTACGGA | 0.11 |
| AACAATCA | 0.287 |

| Sequence | PBM E-score |
| --- | --- |
| GTCATAGA | 0.411 |
| GAACCGCC | -0.092 |
| CTCTCAAG | -0.14 |
| CAGACGCA | -0.0613 |
| AATTGGCG | 0.198 |
| CACCGCAG | -0.116 |
| ACGACAGA | -0.00441 |
| CAACTTCG | 0.0207 |
| AAGCGTCC | -0.0893 |
| TTCACAAA | 0.0753 |
| AGGGCTTG | -0.0617 |
| AGAACGGG | -0.0993 |
| ATTATATA | 0.239 |
| CTCATTAA | 0.0741 |
| AGCAGCTC | -0.28 |
| CGTCACCC | 0.466 |
| CTCGAAAC | 0.0781 |
| ATATTTAC | 0.175 |
| ATGTGTCA | 0.286 |
| CTAATTAC | 0.243 |
| AATGAAAG | 0.168 |
| AAAGCGCT | 0.183 |
| AGTGTGCC | -0.088 |
| ATTTTATA | 0.321 |
| GACACCAC | -0.0664 |

| Sequence | PBM E-score |
| --- | --- |
| ACGTGCAG | 0.0472 |
| ATATATAA | 0.324 |
| AAATTATG | 0.164 |
| ACGCGAGG | 0.0628 |
| GGTGATTA | 0.206 |
| ATAATCAT | 0.344 |
| AGTCAACG | -0.102 |
| ATTTCCAG | 0.0306 |
| GCGACGGA | -0.224 |
| GCATTAAA | 0.163 |
| GCGTAAGC | 0.0902 |
| CAATGCCA | -0.0721 |
| CTATGTCA | 0.392 |
| CATATTAA | 0.234 |
| CATCAAGG | -0.0962 |
| ATGTGACG | 0.433 |
| AGTAATAG | 0.211 |
| GTCGTCAC | 0.425 |
| TTTAAAAA | 0.0985 |
| GATAACCA | -0.0596 |
| GCGGTGAA | 0.0906 |
| CAGCAGTC | -0.258 |
| CATTTAGA | 0.136 |
| CGTTGTCC | 0.126 |
| AAGATGAT | 0.229 |

| Sequence | PBM E-score |
| --- | --- |
| GAGACGAA | -0.099 |
| GATATATA | 0.304 |
| ATGACGAG | 0.398 |
| GTGATAAA | 0.201 |
| GGGTGACA | 0.243 |
| ATGACGCG | 0.463 |
| AGTGAACG | -0.0226 |
| ATACAGCC | -0.059 |
| CCATTGCA | 0.024 |
| ACAAAAAC | 0.104 |
| ACGCCGTC | 0.389 |
| GAGATGCA | -0.071 |
| CAATGATA | 0.268 |
| AATAATAT | 0.305 |
| GATTACGA | 0.364 |
| GAGATGTA | 0.0936 |
| AGCAAGCG | -0.11 |
| AAACGTCC | -0.0706 |
| CGAAGTTA | 0.11 |
| ACACCACG | -0.0337 |
| TCAGGGAA | -0.141 |
| GATATTAA | 0.201 |
| ACGGTTCC | -0.0941 |
| ACATCAGG | 0.163 |
| CAGTTGGC | -0.175 |

| Sequence | PBM E-score |
| --- | --- |
| AAAAGAGG | -0.121 |
| GAGTTACC | -0.0903 |
| AGTGAACC | -0.0808 |
| GCGCGCGC | 0.345 |
| CTGACGCC | 0.119 |
| GTCTCCAA | -0.00606 |
| GCTAACAC | -0.00396 |
| CCCAGGGA | -0.37 |
| GTTTTATA | 0.122 |
| CAGACAAG | -0.14 |
| ACCCCCCC | -0.357 |
| AATTTTAA | 0.25 |
| CACCGTCA | 0.314 |
| AGGTCACA | -0.0345 |
| CTATTCAA | 0.197 |
| AAAAATTA | 0.333 |
| ATTACATC | 0.433 |
| GTATGACA | 0.323 |
| GTGCTATA | 0.0846 |
| TGACATAA | 0.477 |
| ACAGTGAA | 0.146 |
| ACGACCGT | -0.238 |
| AAGCAAAC | 0.0375 |
| AATAAATG | 0.302 |
| CATAGTAA | 0.313 |

| Sequence | PBM E-score |
| --- | --- |
| CTACCACA | -0.155 |
| CATGCCCC | -0.109 |
| AGATCATG | 0.137 |
| ACTGTGTA | -0.043 |
| GCGGCGCA | 0.197 |
| GCGTAACA | 0.195 |
| AATCCGAG | -0.0702 |
| AGTGACGA | 0.399 |
| AAAATCGA | 0.106 |
| TGTCGTAA | 0.303 |
| ACTGGGGG | -0.426 |
| GCCAACCA | -0.0975 |
| AACGTAAA | 0.274 |
| TTAAAAAA | 0.306 |
| AAAGATGT | 0.13 |
| ATGATCAT | 0.198 |
| CGGCGGTA | 0.128 |
| ACACACAC | 0.0991 |
| CCTCGAAA | 0.0797 |
| CCAGTGTC | -0.108 |
| ATAATTAC | 0.349 |
| AGGTCAAC | -0.0368 |
